Data reported in PubChem BioAssay AID1159580 (chemical genetic matrix, 2015).
About 2,000 (36%) of roughly 5,500 compounds were called active. Roughly 18% stayed inconclusive and do not appear here. No stated cut-off is given here; in the data, active means normalized growth mostly below about 0.91 (no sharp cut-off); inconclusive means no clear call, values can overlap the other calls; inactive means mostly above about 0.92. The list shows a part of the results.

Experiment: chemical genetic growth profiling, strain panel (AID 1159580);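 further: tested at 20 µM; growth read once vehicle control cultures reached saturation at 30 °C; 1 = growth at the plate median or of vehicle wells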
Details: S. cerevisiae deletion strains, growth OD
[1] = locus YAL040C, strain CLN3, stronger effect = lower value
[2] = locus YCL061C, strain MRC1 (second series), stronger effect = lower value
[3] = locus YDR363W, strain ESC2, stronger effect = lower value
[4] = locus YER002W, strain NOP16, stronger effect = lower value
[5] = locus YGR078C, strain PAC10, stronger effect = lower value
[6] = locus YGR229C, strain SMI1, stronger effect = lower value
[7] = locus YNL175C, strain NOP13, stronger effect = lower value
[8] = locus YNL197C, strain WHI3, stronger effect = lower value
[9] = locus YNL224C, strain SQS1, stronger effect = lower value
[10] = locus YNL322C, strain KRE1, stronger effect = lower value
[11] = locus YOR083W, strain WHI5 (second series), stronger effect = lower value
[12] = locus YDR150W, strain NUM1, stronger effect = lower value
[13] = locus YJR075W, strain HOC1, stronger effect = lower value
[14] = locus YMR263W, strain SAP30, stronger effect = lower value
[15] = locus YMR307W, strain GAS1, stronger effect = lower value
[16] = locus YPL241C, strain CIN2, stronger effect = lower value
[17] = locus YHR030C, strain SLT2, stronger effect = lower value

Measured: normalized growth

CC(/C=C/c1cccc(Oc2ccc(F)cc2)c1)N(O)C(N)=O (stereo unspecified)
inactive: [1] 0.991 | [2] 0.994 | [3] 0.987 | [4] 1.01 | [5] 1.01 | [6] 1 | [7] 1 | [8] 0.971 | [9] 0.984 | [10] 1.01 | [11] 0.966

N=C1Sc2ccccc2C2=NCCCN12
inactive: [1] 1.02 | [2] 1.01 | [12] 1.04 | [3] 1.01 | [4] 1.04 | [5] 1.02 | [13] 0.945 | [14] 1.01 | [7] 1.04 | [8] 1.02 | [9] 1.02 | [10] 1.01 | [11] 0.988 | [16] 1.02
active: [15] 0.872

Clc1ccc(C2=CSC3=NCCCN23)cc1
inactive: locus YAL013W, strain DEP1, stronger effect = lower value 0.997 | locus YBR229C, strain ROT2, stronger effect = lower value 1.02 | locus YDL101C, strain DUN1, stronger effect = lower value 0.993 | [12] 0.959 | locus YEL061C, strain CIN8, stronger effect = lower value 1 | [5] 0.992 | [6] 1.01 | [17] 0.986 | locus YHR087W, strain rtc3, stronger effect = lower value 0.994 | locus YJR043C, strain POL32, stronger effect = lower value 0.999 | [13] 0.989 | locus YLR039C, strain RIC1, stronger effect = lower value 0.989 | locus YLR058C, strain SHM2 (second series), stronger effect = lower value 1.01 | locus YLR085C, strain ARP6, stronger effect = lower value 1.03 | locus YLR262C, strain YPT6, stronger effect = lower value 0.998 | locus YML094W, strain GIM5, stronger effect = lower value 0.993 | locus YMR219W, strain ESC1, stronger effect = lower value 1.01 | [14] 0.986 | [15] 0.982 | locus YNL153C, strain GIM3, stronger effect = lower value 0.995 | locus YNL298W, strain CLA4 (second series), stronger effect = lower value 1.04 | [10] 0.999 | locus YNR030W, strain Alg12, stronger effect = lower value 1.01 | locus YPL055C, strain LGE1, stronger effect = lower value 1.03 | [16] 1 | locus YPR135W, strain CTF4, stronger effect = lower value 1.02

OCCOCCN1CCN(C2=Nc3ccccc3Sc3ccccc32)CC1
inactive: locus YAL021C, strain ccr4, stronger effect = lower value 1.01 | locus YAL026C, strain drs2, stronger effect = lower value 1 | locus YAL030W, strain snc1, stronger effect = lower value 0.992 | locus YBL061C, strain skt5, stronger effect = lower value 1.02 | locus YBR009C, strain hhf1, stronger effect = lower value 1.02 | locus YBR023C, strain chs3, stronger effect = lower value 1.01 | locus YBR171W, strain sec66, stronger effect = lower value 1 | locus YBR231C, strain swc5, stronger effect = lower value 1.01 | locus YBR279W, strain paf1, stronger effect = lower value 1.01 | locus YCL011C, strain gbp2, stronger effect = lower value 0.993 | locus YCL016C, strain dcc1, stronger effect = lower value 0.997 | locus YCL069W, strain vba3, stronger effect = lower value 1.01 | locus YCR088W, strain abp1, stronger effect = lower value 1 | locus YDL005C, strain med2, stronger effect = lower value 1 | locus YDL040C, strain nat1, stronger effect = lower value 1 | locus YDR001C, strain nth1, stronger effect = lower value 1.01 | locus YDR069C, strain doa4, stronger effect = lower value 0.998 | locus YDR137W, strain rgp1, stronger effect = lower value 1 | locus YDR159W, strain sac3, stronger effect = lower value 1 | locus YDR195W, strain ref2 0.977 | locus YDR297W, strain sur2, stronger effect = lower value 0.993 | locus YDR334W, strain swr1, stronger effect = lower value 1.01 | locus YDR335W, strain msn5, stronger effect = lower value 1.01 | locus YDR392W, strain spt3, stronger effect = lower value 1.02 | locus YEL003W, strain gim4, stronger effect = lower value 1 | locus YEL037C, strain rad23, stronger effect = lower value 1.01 | locus YEL061C, strain CIN8 (second series), stronger effect = lower value 1 | locus YER015W, strain faa2, stronger effect = lower value 1.01 | locus YER016W, strain bim1, stronger effect = lower value 1.01 | locus YER111C, strain swi4, stronger effect = lower value 1.01 | locus YER155C, strain BEM2 (second series), stronger effect = lower value 0.993 | locus YFR010W, strain ubp6, stronger effect = lower value 1.01 | locus YGL167C, strain pmr1, stronger effect = lower value 1 | locus YGL173C, strain kem1, stronger effect = lower value 1 | locus YGL227W, strain vid30, stronger effect = lower value 0.989 | locus YGL240W, strain doc1, stronger effect = lower value 0.992 | locus YGL253W, strain hxk2, stronger effect = lower value 1.02 | locus YHR013C, strain ard1, stronger effect = lower value 0.982 | locus YHR027C, strain rpn1, stronger effect = lower value 1 | [17] 0.991 | locus YHR079C, strain IRE1, stronger effect = lower value 0.994 | locus YHR142W, strain chs7, stronger effect = lower value 1.02 | locus YJL092W, strain hpr5, stronger effect = lower value 1.02 | locus YJL095W, strain BCK1 (second series), stronger effect = lower value 1 | locus YJL095W, strain BCK1, stronger effect = lower value 0.999 | locus YJL115W, strain asf1, stronger effect = lower value 1 | locus YJL129C, strain trk1, stronger effect = lower value 1.02 | locus YJL154C, strain vps35, stronger effect = lower value 1.03 | locus YJL164C, strain tpk1, stronger effect = lower value 1.01 | locus YJL166W, strain qcr8, stronger effect = lower value 1.01 | locus YJL187C, strain SWE1, stronger effect = lower value 1.01 | locus YJR066W, strain TOR1, stronger effect = lower value 0.978 | locus YKL160W, strain elf1, stronger effect = lower value 1 | locus YKR026C, strain gcn3, stronger effect = lower value 1.02 | locus YKR091W, strain srl3, stronger effect = lower value 1.01 | locus YLL001W, strain dnm1, stronger effect = lower value 0.996 | locus YLL026W, stronger effect = lower value 1 | locus YLL041C, strain sdh2, stronger effect = lower value 1.02 | locus YLR027C, strain aat2, stronger effect = lower value 1.01 | locus YLR113W, strain HOG1, stronger effect = lower value 1 | locus YLR221C, strain rsa3, stronger effect = lower value 1 | locus YLR258W, strain gsy2, stronger effect = lower value 1.01 | locus YLR262C, strain YPT6 (second series), stronger effect = lower value 1.03 | locus YLR320W, strain mms22, stronger effect = lower value 0.981 | locus YLR342W, strain FKS1, stronger effect = lower value 1 | locus YLR357W, strain rsc2, stronger effect = lower value 1.01 | locus YLR370C, strain arc18, stronger effect = lower value 1.01 | locus YLR384C, strain iki3, stronger effect = lower value 1.01 | locus YML120C, strain ndi1, stronger effect = lower value 1.01 | locus YMR058W, strain fet3, stronger effect = lower value 1.01 | locus YMR125W, strain sto1, stronger effect = lower value 1.01 | locus YMR129W, stronger effect = lower value 1.01 | locus YMR205C, strain PFK2, stronger effect = lower value 0.994 | locus YMR231W, strain pep5, stronger effect = lower value 1 | locus YNL071W, strain lat1, stronger effect = lower value 1 | locus YNL183C, strain NPR1, stronger effect = lower value 0.975 | locus YNL209W, strain ssb2, stronger effect = lower value 1.01 | locus YNL248C, strain rpa49, stronger effect = lower value 0.977 | locus YNL322C, strain KRE1 (second series), stronger effect = lower value 1 | locus YNR049C, strain mso1, stronger effect = lower value 1.01 | locus YOR001W, strain rrp6, stronger effect = lower value 0.995 | locus YOR070C, strain gyp1, stronger effect = lower value 0.995 | locus YOR080W, strain dia2, stronger effect = lower value 1 | locus YOR083W, strain WHI5, stronger effect = lower value 0.991 | locus YOR106W, strain vam3, stronger effect = lower value 0.997 | locus YOR231W, strain MKK1, stronger effect = lower value 0.981 | locus YOR265W, strain rbl2, stronger effect = lower value 1 | locus YOR270C, strain vph1, stronger effect = lower value 1 | locus YOR290C, strain snf2, stronger effect = lower value 1 | locus YPL051W, strain arl3, stronger effect = lower value 1.02 | locus YPL078C, strain atp4, stronger effect = lower value 1.01 | locus YPL106C, strain sse1, stronger effect = lower value 1.03 | locus YPL240C, strain hsp82, stronger effect = lower value 1 | locus YPL256C, strain CLN2, stronger effect = lower value 0.989
